Measurements: PubChem BioAssay (EPA / NIEHS)
Results filed as inconclusive are left out. The source made the active and inactive calls. The calls were made as follows: active = hit-call score of the fitted dose curve at least 0.9, where 1 is the maximum; inconclusive = response in the unintended direction; inactive = score below 0.9.

target: Cytochrome P450 2C19 (Homo sapiens) (UniProt P33261); experiment: NVS_ADME_hCYP2C19: NovaScreen (NVS) CYP450-related Enzyme Activity (ADME) Assay for human CYP2C19 (AID 2283113);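 as to AC50: potency for inhibition seen as loss of fluorescent signal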
Method in brief: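 Cell-free recombinant human CYP2C19 from insect cells, fluorescent substrate; activity read by fluorescence intensity 1 h after dosing. Primary screen in duplicate at 10 uM; actives retested in concentration series. Signal loss versus acetonitrile negative control.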

Compound | AC50 | outcome
CN(C)C(=S)SC(=S)N(C)C | 1.03 µM (active) | –
Cc1cc(CCC(=O)OCCOCCOCCOC(=O)CCc2cc(C)c(O)c(C(C)(C)C)c2)cc(C(C)(C)C)c1O | 2.45 µM (active) | –
CS(=O)(=O)OCCCCOS(C)(=O)=O | – | inactive
CSCCC=O | 0.29 µM (active) | –
O=C1OC[C@H](Cc2cccc(O)c2)[C@H]1Cc1cccc(O)c1 | 0.686 µM (active) | –

target: human Caspase 5 (CASP5), CASP5 (gene 838) (UniProt P51878); experiment: NVS_ENZ_hCASP5: NovaScreen (NVS) Enzymatic Assay for human Caspase 5 (CASP5) (AID 2283137)
Method in brief: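 Loss of fluorescent signal versus DMSO scored for E. coli-derived human CASP5 cleaving a fluorescent substrate, 2 h post-dosing; compounds first tested at 25 uM in duplicate, hits rerun in concentration series with 50 uM top concentration.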

Sequence of human Caspase 5 (CASP5), CASP5 (gene 838) (P51878 whole entry, looked up): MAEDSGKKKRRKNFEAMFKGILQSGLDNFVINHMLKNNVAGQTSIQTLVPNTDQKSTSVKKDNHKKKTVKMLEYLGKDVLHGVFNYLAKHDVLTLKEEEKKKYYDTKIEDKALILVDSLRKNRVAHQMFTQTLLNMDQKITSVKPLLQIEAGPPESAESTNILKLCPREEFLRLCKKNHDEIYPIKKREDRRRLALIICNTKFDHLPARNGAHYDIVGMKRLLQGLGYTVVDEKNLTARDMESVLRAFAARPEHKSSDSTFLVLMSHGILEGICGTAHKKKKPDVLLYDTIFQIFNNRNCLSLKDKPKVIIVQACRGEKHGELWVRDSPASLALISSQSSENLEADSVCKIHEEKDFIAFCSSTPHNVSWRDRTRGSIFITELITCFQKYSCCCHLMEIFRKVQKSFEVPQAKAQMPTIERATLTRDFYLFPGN

Compound | AC50 | outcome
CCCCCCCCCCCCCCCC(=O)OC/C=C(C)/C=C/C=C(C)/C=C/C1=C(C)CCCC1(C)C | 5.57 µM (active) | –
O=C1c2ccccc2C(=O)c2c(O)ccc(O)c21 | 7.12 µM (active) | –
Oc1c(Cl)cc(Cl)c(Cl)c1Cc1c(O)c(Cl)cc(Cl)c1Cl | 2.9 µM (active) | –
CCCC[O][Al]([O]CCCC)[O]CCCC | 0.138 µM (active) | –
c1ccc(Oc2ccccc2)cc1 | – | inactive
c1ccc2cc(Nc3ccc(Nc4ccc5ccccc5c4)cc3)ccc2c1 | – | inactive

target: human Beta-secretase (BACE), BACE1 (gene 23621) (UniProt P56817); experiment: NVS_ENZ_hBACE: NovaScreen (NVS) Enzymatic Assay for human Beta-secretase (BACE) (AID 2283140);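 also: hits are inhibitors that reduce fluorescent substrate signal versus DMSO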
Method in brief: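 Enzyme from SF9 cells was incubated 1 hour with compound and fluorogenic substrate, activity read by fluorescence. Single-concentration duplicates at 25 uM preceded concentration-response follow-up; fitting relative to DMSO baseline.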

Sequence of human Beta-secretase (BACE), BACE1 (gene 23621) (P56817 whole entry, looked up): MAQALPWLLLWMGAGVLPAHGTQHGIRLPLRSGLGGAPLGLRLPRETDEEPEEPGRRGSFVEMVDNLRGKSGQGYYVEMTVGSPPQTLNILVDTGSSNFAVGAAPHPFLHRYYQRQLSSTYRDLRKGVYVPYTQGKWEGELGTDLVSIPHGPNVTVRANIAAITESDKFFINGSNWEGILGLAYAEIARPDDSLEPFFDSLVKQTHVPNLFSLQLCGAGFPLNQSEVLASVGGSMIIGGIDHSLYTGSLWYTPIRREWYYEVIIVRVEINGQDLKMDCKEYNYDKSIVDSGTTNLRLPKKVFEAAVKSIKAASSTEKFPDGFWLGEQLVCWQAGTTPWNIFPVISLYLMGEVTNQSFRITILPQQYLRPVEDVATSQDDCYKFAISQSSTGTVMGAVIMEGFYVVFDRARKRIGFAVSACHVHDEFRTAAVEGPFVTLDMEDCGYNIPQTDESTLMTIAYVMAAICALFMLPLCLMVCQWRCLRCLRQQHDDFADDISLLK

Compound | outcome | AC50
CC(C)(N=C=O)c1cccc(C(C)(C)N=C=O)c1 | inactive | –
C=C(C)C(=O)OCC(CC)(COC(=O)C(=C)C)COC(=O)C(=C)C | – | 17.1 µM (active)
O=C1c2ccccc2C(=O)c2c(O)ccc(O)c21 | – | 25 µM (active)
CCCCCC(C)=O | inactive | –
Oc1c(Cl)cc(Cl)c(Cl)c1Cc1c(O)c(Cl)cc(Cl)c1Cl | – | 1.21 µM (active)
CCCC[O][Al]([O]CCCC)[O]CCCC | inactive | –
COC(C)(C)CCO | inactive | –
c1ccc2cc(Nc3ccc(Nc4ccc5ccccc5c4)cc3)ccc2c1 | – | 13.1 µM (active)
CCOCCOCCOCC | inactive | –

target: human Dual Specificity Protein Phosphatase 3 (DUSP3), DUSP3 (gene 1845) (UniProt P51452); experiment: NVS_ENZ_hDUSP3: NovaScreen (NVS) Enzymatic Assay for human Dual Specificity Protein Phosphatase 3 (DUSP3) (AID 2283152);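 also: phosphatase activity of recombinant human DUSP3 on a fluorogenic substrate without cells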
Method in brief: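 Cell-free fluorescence-intensity enzyme activity assay with recombinant protein and substrate; loss of signal fitted relative to DMSO baseline. Primary screen in duplicate at 25 uM, actives then run in concentration series; measured 0 h after dosing.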

Sequence of human Dual Specificity Protein Phosphatase 3 (DUSP3), DUSP3 (gene 1845) (P51452 whole entry, looked up): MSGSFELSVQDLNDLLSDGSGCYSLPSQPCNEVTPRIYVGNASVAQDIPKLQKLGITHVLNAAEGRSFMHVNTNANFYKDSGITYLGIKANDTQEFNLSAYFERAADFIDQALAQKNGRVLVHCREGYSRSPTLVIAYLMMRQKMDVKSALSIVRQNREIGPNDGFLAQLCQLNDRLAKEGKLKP

Compound | outcome | AC50
CCCCOC(=O)CCCCCCCC(=O)OCCCC | inactive | –
CCCCCCCCCCCCCCCC(=O)OC/C=C(C)/C=C/C=C(C)/C=C/C1=C(C)CCCC1(C)C | – | 25 µM (active)
C=C(C)C(=O)OCC(CC)(COC(=O)C(=C)C)COC(=O)C(=C)C | – | 12.4 µM (active)
CN(C)C(=S)SC(=S)N(C)C | – | 0.326 µM (active)
NC(=S)NNC(N)=S | – | 4.96 µM (active)
c1ccc2cc(Nc3ccc(Nc4ccc5ccccc5c4)cc3)ccc2c1 | – | 22.4 µM (active)

target: human Ephrin type-A Receptor 1 (EphA1), EPHA1 (gene 2041) (UniProt P21709); experiment: NVS_ENZ_hEphA1: NovaScreen (NVS) Enzymatic Assay for human Ephrin type-A Receptor 1 (EphA1) (AID 2283158);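 also: activity is signal loss versus DMSO meaning EphA1 kinase inhibition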
Method in brief: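 Cell-free kinase activity with recombinant protein, 1 hour after dosing; product separated by electrophoretic mobility shift, fluorescence read. Primary screen at 25 uM in duplicate; hits run as concentration-response up to 50 uM, relative to DMSO.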

Sequence of human Ephrin type-A Receptor 1 (EphA1), EPHA1 (gene 2041) (P21709 whole entry, looked up): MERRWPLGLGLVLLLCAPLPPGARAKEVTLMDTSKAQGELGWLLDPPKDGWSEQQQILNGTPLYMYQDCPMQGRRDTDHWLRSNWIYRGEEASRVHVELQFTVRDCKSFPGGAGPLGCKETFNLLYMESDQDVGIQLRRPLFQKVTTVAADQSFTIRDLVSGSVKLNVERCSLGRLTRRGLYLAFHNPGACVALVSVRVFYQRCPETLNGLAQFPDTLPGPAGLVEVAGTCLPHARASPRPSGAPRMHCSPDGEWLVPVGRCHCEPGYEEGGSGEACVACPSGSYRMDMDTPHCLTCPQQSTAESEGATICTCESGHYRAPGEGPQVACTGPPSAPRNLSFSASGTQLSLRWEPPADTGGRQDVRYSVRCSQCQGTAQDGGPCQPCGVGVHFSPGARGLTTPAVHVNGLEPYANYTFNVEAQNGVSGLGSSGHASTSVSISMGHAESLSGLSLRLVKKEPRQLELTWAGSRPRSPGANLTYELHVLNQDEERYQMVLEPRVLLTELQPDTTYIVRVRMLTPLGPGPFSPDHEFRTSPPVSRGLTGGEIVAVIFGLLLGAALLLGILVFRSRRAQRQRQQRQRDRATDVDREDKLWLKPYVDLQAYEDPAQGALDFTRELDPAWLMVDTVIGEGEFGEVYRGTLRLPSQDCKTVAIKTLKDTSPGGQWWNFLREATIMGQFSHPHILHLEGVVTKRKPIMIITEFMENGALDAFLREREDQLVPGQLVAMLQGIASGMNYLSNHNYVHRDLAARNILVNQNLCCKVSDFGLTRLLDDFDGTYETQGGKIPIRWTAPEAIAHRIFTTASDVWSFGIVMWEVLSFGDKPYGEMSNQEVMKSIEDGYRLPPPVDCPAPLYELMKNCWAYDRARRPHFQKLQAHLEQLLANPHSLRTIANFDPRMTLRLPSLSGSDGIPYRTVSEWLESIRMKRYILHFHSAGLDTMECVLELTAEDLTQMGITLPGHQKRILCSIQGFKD

Compound | outcome | AC50
CC(C)(N=C=O)c1cccc(C(C)(C)N=C=O)c1 | inactive | –
C=C(C)C(=O)OCCOCCOCCOCCOC(=O)C(=C)C | – | 35.3 µM (active)
Cc1ncc([N+](=O)[O-])n1CCO | – | 11.7 µM (active)
CCC(C)c1cc([N+](=O)[O-])cc([N+](=O)[O-])c1OC(=O)OC(C)C (stereo unspecified) | – | 14 µM (active)
COCCOC(=O)c1ccccc1C(=O)OCCOC | inactive | –
OCCCCC(O)CO (stereo unspecified) | – | 5.49 µM (active)
CC(=O)C(C)O (stereo unspecified) | inactive | –
c1ccc2cc(Nc3ccc(Nc4ccc5ccccc5c4)cc3)ccc2c1 | inactive | –
CCCCSCCCC | inactive | –
CCN(CC)C(=O)N(CC)CC | – | 25 µM (active)
